Screening data as filed in PubChem BioAssay.
IL-2 act: qHTS of IL-2 Activators; activation, % (series mostly up to about 46 µM); IL-2 activation reporter assay, cell-based qHTS; stimulated with anti-CD3/CD4/CD28 beads; in transgenic mouse T cells; hit rate 0.065% among 360,000; in the data active means activation above about 50%; inconclusive means mostly about 30% to 49%; further: 0% is about no effect
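Readout: EGFP and DsRed signals by fluorescent plate cytometry. Unstimulated transgenic mouse T cells received compound 60 min before antibody-bead stimulation, then incubated 18 h at 37 degrees C.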
PTHR1 ag: qHTS for PTHR1 Agonists: Primary Screen; Parathyroid hormone/parathyroid hormone-related peptide receptor (Homo sapiens), Q03431; HEK293 GP2 PTHR1 cells, GloSensor cAMP luminescence, 1 h; Potency, µM (highest dose often 115 µM), for inactives: top-dose activation, most hits filed as activators; hit rate 0.075% among 410,000; further: potency means the concentration at half of the fitted maximal effect; nearly all actives have a fitted effect of over 55% in size
Target sequence (Q03431 whole entry, looked up): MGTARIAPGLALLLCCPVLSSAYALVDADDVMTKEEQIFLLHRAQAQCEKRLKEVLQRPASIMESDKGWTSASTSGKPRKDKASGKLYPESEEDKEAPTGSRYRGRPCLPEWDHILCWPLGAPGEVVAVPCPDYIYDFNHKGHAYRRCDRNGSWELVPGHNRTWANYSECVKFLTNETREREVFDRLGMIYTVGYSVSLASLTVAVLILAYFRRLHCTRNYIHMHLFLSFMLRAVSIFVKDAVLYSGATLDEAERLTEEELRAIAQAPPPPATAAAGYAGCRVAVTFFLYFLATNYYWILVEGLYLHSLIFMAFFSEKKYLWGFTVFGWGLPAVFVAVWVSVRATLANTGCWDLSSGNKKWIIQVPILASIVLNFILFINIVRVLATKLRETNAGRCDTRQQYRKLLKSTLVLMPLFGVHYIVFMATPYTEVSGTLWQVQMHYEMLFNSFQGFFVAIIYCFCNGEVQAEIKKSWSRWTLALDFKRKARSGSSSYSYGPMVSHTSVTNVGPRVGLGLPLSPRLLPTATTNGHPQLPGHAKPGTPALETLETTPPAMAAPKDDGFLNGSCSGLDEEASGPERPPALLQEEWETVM
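HEK-293-derived GP2 cells expressing PTHR1 and a GloSensor cAMP reporter, 3,000/well, plated overnight, given luciferin plus IBMX (each 0.5 mM as added) for 1 h at 37 °C, then compound for 1 h at 37 °C. Luminescence was read after 15 min at room temperature.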
TCR act: Activators of T cell receptors: qHTS campaign; primary human leukocytes, anti-CD3, IL-2 HTRF, 48 h; Potency, µM (series often up to 9.22 µM), for inactives: top-dose activation of IL-2 secretion, usual class: activators; 330,000 tested, under 10 active; AID 504894, 2011; further: % of control where 0% means no effect
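Using a-CD3 beads without co-stimulation, primary human leukocytes were exposed to compounds for 48 hr. An HTRF IL-2 kit measured the cytokine, with europium-to-d2 energy transfer producing emission at 665nm upon 320nm excitation.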
BCR signal inh: qHTS Assay to Find Inhibitors of Chronic Active B-Cell Receptor Signaling; Potency, µM (doses to about 46.1 µM), for inactives: at the top dose activity change, negative = inhibition, actives largely listed as inhibitors; ABC-DLBCL IkBa-CBG/CBR reporter, luminescence ratio, 4 h; hit rate 0.05% among 340,000; active means well fitted inhibition curve with a large enough effect in the signal ratio, with a control signal flat, not every such curve was filed as active; inconclusive means small, poorly fitted or top-dose-only effect, or effect the other way, or a change in a side signal; the % refers to the signal ratio;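 further: potency means the concentration at half of the fitted maximal effect; plate controls were basal doxycycline-induced cells for no effect and cells given 10 µM MG132 for full effect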
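Compounds up to 46 uM were incubated four hours with TMD8 cells whose green CBG68 luciferase is fused to IkappaBalpha; red CBR luminescence normalised the signal, and concentration-effect curves were fitted to fusion, red and ratio data.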
Mito fusion act: qHTS Assay for Small Molecule Inhibitors of Mitochondrial Division or Activators of Mitochondrial Fusion. AID 485298, 2010. Potency, µM (series often up to 46.1 µM), inactives show at the top dose growth rescue (activation), hits mostly activators. S. cerevisiae fusion-defective mutant growth rescue, CellTiterGlo 48 h. hit rate 0.23% among 320,000; further: potency means the concentration at half of the fitted maximal effect; % of control where 0% means no effect; nearly all actives have a fitted effect of over 45% in size
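Temperature-sensitive fusion-defective S. cerevisiae (e.g. fzo1-1, mgm1-5) were grown with compound in YPEG medium (3% ethanol, 3% glycerol) for 48 hours at 37C. Growth rescue was measured as viability by CellTiterGlo luminescence after 10 minutes at ambient.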
BRCA1 expr up: qHTS Assay to Identify Small Molecule Activators of BRCA1 Expression | MCF7-BRCA1-FFLuc reporter, luminescence, 48 h; response scale: scaled: vehicle 0%, 10 µM genistein 100% | hit rate 1.1% among 380,000 | AID 624202, 2012 | Potency, µM (titrated, usually from 46.1 µM), for the others: at the highest dose activation, usual class: activators; further: potency means the concentration at half of the fitted maximal effect; nearly all actives have a fitted effect of over 80% in size
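Luminescence from a BRCA1-driven firefly luciferase in MCF7 cells was read after 48 h compound exposure at 37 C. Data normalized against DMSO and a 10microM genistein activation control, then curve-fitted across the titration.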
Active calls of the source: *; [ ] = another dose, or the depositor's remark. The list is not random: actives were taken first. Their share in the collection is about 1.3%. Unless noted, the call rests on the fitted dose curve; in most records, active means well fitted curve in the direction sought with a large enough effect; inconclusive means small, poorly fitted or top-dose-only effect, or another doubt; inactive means no such curve, though single readings can be large; an effect the other way counts as inactive or inconclusive.

How did CCCCNc1ccc2c(c1)C1CC2CCN1C(=O)OCc1ccccc1 (stereo not drawn) do in these assays?
IL-2 act: -1; PTHR1 ag: -3%; TCR act: 7%; BRCA1 expr up: 8.9µM*

Results for N#Cc1c(N2C(=O)Nc3ccccc3N2O)sc2c1CCCC2 ?
IL-2 act: 2; PTHR1 ag: -10%; TCR act: -3%; BCR signal inh: inconclusive; Mito fusion act: -1%; BRCA1 expr up: 11µM*

How did Fc1ccc(/C=C/c2nnc(-c3cccs3)o2)cc1 do in these assays?
IL-2 act: 2; PTHR1 ag: 0%; TCR act: 1%[46.1 µM]; BCR signal inh: inconclusive; Mito fusion act: 1%; BRCA1 expr up: 2µM*

Results for CCCCCn1cnc2c(sc3nc4c(cc32)CSC(C)(C)C4)c1=O ?
IL-2 act: 2; PTHR1 ag: -79%; TCR act: -2%[46.1 µM]; BCR signal inh: 4%; Mito fusion act: 3%; BRCA1 expr up: 2.2µM*

What do the screens show for `O=[N+]([O-])c1ccc(/C=C2\C=C(C(O)c3ccc([N+](=O)[O-])cc3)c3ccccc32)cc1` (stereo not drawn)?
BRCA1 expr up: -68%

Results for Cc1nn(C)c(C)c1N1C(=O)c2cccc3c(N)ccc(c23)C1=O ?
IL-2 act: 8; PTHR1 ag: inactive; TCR act: 5%[46.1 µM]; BCR signal inh: -1%; Mito fusion act: 6%; BRCA1 expr up: -16%

How did COc1cccc(NC(=O)C(C)C)c1 do in these assays?
IL-2 act: 1; PTHR1 ag: inactive; TCR act: 0%; BCR signal inh: 2%; Mito fusion act: 9%; BRCA1 expr up: -1%

Results for O=c1c2c3c(sc2nc2n1N=C(c1cccs1)CS2)CCCC3 ?
IL-2 act: 0; PTHR1 ag: -13%[57.5 µM]; TCR act: 5%; BCR signal inh: -3%; Mito fusion act: -1%; BRCA1 expr up: 1.3µM*

What do the screens show for `COCCNc1oc(-c2ccc(Cl)cc2)nc1C#N`?
IL-2 act: -1; PTHR1 ag: -6%; TCR act: -12%; BCR signal inh: inconclusive; Mito fusion act: 4%; BRCA1 expr up: 5.6µM*

How did Cc1ccc(C23CC4CC(CC(CN)(C4)C2)C3)cc1 do in these assays?
IL-2 act: -3; PTHR1 ag: -12%; TCR act: -3%; BCR signal inh: inconclusive; Mito fusion act: 3%; BRCA1 expr up: -89%

How did Cc1ccc(Nc2cc(C)c3c(O)cccc3n2)cc1C do in these assays?
IL-2 act: -3; PTHR1 ag: inactive; TCR act: 1%; BCR signal inh: inconclusive; Mito fusion act: 4%; BRCA1 expr up: 5.6µM*

What do the screens show for `O=C(Nc1ccc(Nc2ccccc2)cc1)c1ccc(Cl)cc1Cl`?
IL-2 act: 4; PTHR1 ag: -11%; TCR act: -3%; BRCA1 expr up: 0%

How did Cc1ccc(/C=C2/NC(=O)N(Cc3ccccc3)C2=O)s1 do in these assays?
IL-2 act: 159*; PTHR1 ag: inconclusive; BCR signal inh: inconclusive; Mito fusion act: 1%; BRCA1 expr up: 19%

What do the screens show for `O=C(Nc1nccs1)c1ccc(Br)s1`?
IL-2 act: 0; PTHR1 ag: 0%; TCR act: -3%; BCR signal inh: inconclusive; Mito fusion act: -13%; BRCA1 expr up: 10µM*

What do the screens show for `Cc1cc(C(=O)Nc2ccc3[nH]ccc3c2)no1`?
IL-2 act: 0; PTHR1 ag: inactive; TCR act: 1%; BCR signal inh: inconclusive; Mito fusion act: 1%; BRCA1 expr up: 6.3µM*

How did O=C1NN(c2cccc(Br)c2)C(=O)/C1=C\c1ccc(N2CCOCC2)cc1 do in these assays?
IL-2 act: -2; PTHR1 ag: inactive; TCR act: 4%; BCR signal inh: 2%; Mito fusion act: -13%; BRCA1 expr up: 4%

Results for Cc1nc2ccccc2nc1N/N=C/c1ccc(O)cc1 ?
IL-2 act: -2; PTHR1 ag: inactive; TCR act: 2%; BCR signal inh: inconclusive; Mito fusion act: 1%; BRCA1 expr up: 7.9µM*

How did Cc1cc(Nc2ccc(F)cc2)nc(-n2nc(C)cc2C)n1 do in these assays?
PTHR1 ag: -6%

What do the screens show for `CC(=O)Nc1cccc(C(=O)/C=C/c2ccc(Br)cc2)c1`?
IL-2 act: -1; PTHR1 ag: -24%; TCR act: 2%[46.1 µM]; BCR signal inh: inconclusive; Mito fusion act: 14µM*; BRCA1 expr up: -100%

What do the screens show for `COCCn1c(C)cc(C(=O)CSc2ccc(NC(C)=O)cc2)c1C`?
IL-2 act: 0; PTHR1 ag: -7%; TCR act: 5%; BCR signal inh: inconclusive; Mito fusion act: 1%; BRCA1 expr up: 7.1µM*

Results for Cc1occc1C(=O)N/N=C/c1ccc(-c2ccccc2)cc1 ?
IL-2 act: 0; PTHR1 ag: -25%; TCR act: -3%; BCR signal inh: inconclusive; Mito fusion act: -28%; BRCA1 expr up: inconclusive

What do the screens show for `O=c1cc(-c2ccccc2)nc2c(Cl)cc(Cl)cn12`?
IL-2 act: -2; PTHR1 ag: inactive; BRCA1 expr up: -62%

What do the screens show for `CN(C)/C=N/C(=S)Nc1ccc(Cl)cc1Cl`?
IL-2 act: -2; PTHR1 ag: -13%; TCR act: -2%; BCR signal inh: -1%; Mito fusion act: 3%; BRCA1 expr up: 5µM*

How did Cc1cccc(N2CCN(c3ncnc4c3nc3n4CCCCC3)CC2C)c1 (stereo not drawn) do in these assays?
PTHR1 ag: -43%

What do the screens show for `CCOc1ccccc1/C=C(/NC(=O)c1ccccc1)C(=O)N(CC)CC`?
IL-2 act: -1; PTHR1 ag: inactive; TCR act: -1%[46.1 µM]; BCR signal inh: -25%; Mito fusion act: 3%; BRCA1 expr up: -25%

Results for CCCCNC(=O)CNC(=O)c1cccs1 ?
IL-2 act: 1; PTHR1 ag: -3%[57.5 µM]; TCR act: 6%; BCR signal inh: 12%; Mito fusion act: -2%; BRCA1 expr up: 0%

How did O=C(CSc1nnc2ccccn12)c1ccc2c(c1)OCCO2 do in these assays?
IL-2 act: -2; PTHR1 ag: -35%; TCR act: -2%; BCR signal inh: 2%; Mito fusion act: -4%; BRCA1 expr up: 7.1µM*
